# Experimental data as given in a collection of fitness landscapes (doi:10.1126/science.1257360).
# Whole data set: some 140,000 sequences, median “enrichment ratio after two sorts for PhoP signalling” near 0, cut for the highest 2% near 11. For the sample, the highest values were picked, then their nearest neighbours and some sequences at random.
# B1: PhoQ; a variant is named by its letters at X, in order, P23837 (parent)
# chain: MKKLLRLFFPLSLRVRFLLATAAVVLVLSLAYGMVALIGYSVSFDKTTFRLLRGESNLFYTLAKWENNKLHVELPENIDKQSPTMTLIYDENGQLLWAQRDVPWLMKMIQPDWLKSNGFHEIEADVNDTSLLLSGDHSIQQQLQEVREDDDDAEMTHSVAVNVYPATSRMPKLTIVVVDTIPVELKSSYMVWSWFIYVLSANLLLVIPLLWVAAWWSLRPIEALAKEVRELEEHNRELLNPATTRELTSLVRNLNRLLKSERERYDKYRTTLTDLTHSLKTPLXXLQXXLRSLRSEKMSVSDAEPVMLEQISRISQQIGYYLHRASMRGGTLLSRELHPVAPLLDNLTSALNKVYQRKGVNISLDISPEISFVGEQNDFVEVMGNVLDNACKYCLEFVEISARQTDEHLYIVVEDDGPGIPLSKREVIFDRGQRVDTLRPGQGVGLAVAREITEQYEGKIVAGESMLGGARMEVIFGRQHSAPKDE
# Variants of: B1
# Experiment: enrichment ratio after two sorts for PhoP signalling (ratio (wild type AVST 3.29)); higher = more functional
# Conditions: with PhoP (E. coli)
row,Variant,enrichment ratio
1,HEMY,≤ 0.25
2,TSHA,3
3,IPQD,≤ 0.25
4,HTSR,≤ 0.25
5,FRDI,≤ 0.25
6,TEQS,7.71
7,GWCG,≤ 0.25
8,TLDG,≤ 0.25
9,PGHR,≤ 0.25
10,TESK,6.64
11,TESR,6.55
12,TESI,13.5
13,QGNK,≤ 0.25
14,RDYI,≤ 0.25
15,QMSV,10.5
16,KCGN,≤ 0.25
17,FFGN,≤ 0.25
18,NSGN,≤ 0.25
19,THGN,≤ 0.25
20,TTGN,21.9
21,TSGN,14.9
22,TGGN,13.9
23,KSGN,≤ 0.25
24,QGGN,14.7

row,Variant,enrichment ratio
1,LTGN,≤ 0.25
2,YTGN,≤ 0.25
3,QPGN,≤ 0.25
4,TNRW,≤ 0.25
5,LWKV,≤ 0.25
6,IVDK,≤ 0.25
7,EHTD,≤ 0.25
8,NKKA,≤ 0.25
9,MHGI,≤ 0.25
10,QKAH,≤ 0.25
11,KQVW,≤ 0.25
12,ECVR,≤ 0.25
13,KPPV,≤ 0.25
14,KAGN,≤ 0.25
15,MEGN,10.8
16,NAGN,≤ 0.25
17,MAGN,13.5
18,MCGN,16.3
19,MMGN,≤ 0.25
20,WWPI,≤ 0.25
21,DCFD,≤ 0.25
22,MILQ,14
23,MITA,≤ 0.25
24,MIFA,≤ 0.25

row,Variant,enrichment ratio
1,MIWI,3.74
2,MIAA,11.7
3,MTYF,7.02
4,MIYI,24.3
5,MELQ,3.81
6,MIAD,≤ 0.25
7,MDYF,≤ 0.25
8,MKAA,≤ 0.25
9,MIYF,24.3
10,KCES,≤ 0.25
11,FVYA,≤ 0.25
12,FGWI,≤ 0.25
13,LDYV,≤ 0.25
14,DLSC,≤ 0.25
15,IAQI,≤ 0.25
16,MIFC,≤ 0.25
17,MISC,23
18,MIYH,7.94
19,MILA,1.31
20,MILY,0.599
21,MIHF,3.77
22,MIGF,11.9
23,MIMF,0.51
24,MITI,14.6

row,Variant,enrichment ratio
1,MISK,≤ 0.25
2,MITH,≤ 0.25
3,MIGH,18.2
4,NIWL,≤ 0.25
5,WCMF,≤ 0.25
6,KFLW,≤ 0.25
7,SFFA,≤ 0.25
8,IEDQ,≤ 0.25
9,TAFY,2.48
10,RVSG,≤ 0.25
11,LAEY,≤ 0.25
12,GIVQ,2.03
13,MILT,≤ 0.25
14,MIFT,≤ 0.25
15,MIMV,≤ 0.25
16,MFAQ,≤ 0.25
17,MIWV,≤ 0.25
18,MIAT,12.1
19,MSAQ,9.85
20,MIAQ,14.7
21,MITV,17.2
22,HFIN,≤ 0.25
23,LDFC,≤ 0.25
24,MDHH,≤ 0.25

row,Variant,enrichment ratio
1,PDDC,≤ 0.25
2,IFMI,≤ 0.25
3,WEFI,≤ 0.25
4,RGNC,≤ 0.25
5,TGNC,61.8
6,SHNC,0.752
7,TCNC,14.3
8,SNNC,18.6
9,KCNC,≤ 0.25
10,KSNC,≤ 0.25
11,THNC,11.9
12,NHNC,≤ 0.25
13,STNC,≤ 0.25
14,SLNC,≤ 0.25
15,NGNC,≤ 0.25
16,SIFT,≤ 0.25
17,PGDY,≤ 0.25
18,QRCP,≤ 0.25
19,NMAF,≤ 0.25
20,QMGQ,≤ 0.25
21,QVAS,≤ 0.25
22,SKNA,≤ 0.25
23,DLFK,≤ 0.25
24,DATT,≤ 0.25

row,Variant,enrichment ratio
1,SHNF,9.74
2,FDNC,≤ 0.25
3,SHNQ,0.892
4,TANC,12.1
5,IANC,≤ 0.25
6,KANC,≤ 0.25
7,NHNQ,≤ 0.25
8,KDNC,≤ 0.25
9,THNQ,30.9
10,TFNC,2.85
11,YCNQ,≤ 0.25
12,TDNC,13.4
13,TFNQ,13.4
14,TNPA,≤ 0.25
15,VGFR,≤ 0.25
16,YITS,0.602
17,ECNN,≤ 0.25
18,KVKT,≤ 0.25
19,GNYR,≤ 0.25
20,DIML,≤ 0.25
21,MDSL,≤ 0.25
22,TESL,12.5
23,AESL,11.7
24,AQSL,7.47

row,Variant,enrichment ratio
1,MMSL,6.66
2,MESL,13.9
3,NESL,≤ 0.25
4,QESL,0.967
5,AHSL,0.581
6,RWWS,≤ 0.25
7,RAAP,≤ 0.25
8,FFQI,≤ 0.25
9,NMFS,≤ 0.25
10,AIQP,≤ 0.25
11,ERDH,≤ 0.25
12,TVNI,12.6
13,FVNS,≤ 0.25
14,TVNY,≤ 0.25
15,TVNW,≤ 0.25
16,TVNS,18.9
17,PVNI,≤ 0.25
18,WILF,≤ 0.25
19,MDWW,≤ 0.25
20,ACPI,9.4
21,RIAV,≤ 0.25
22,HQNT,≤ 0.25
23,IGGC,≤ 0.25
24,SHMW,0.684

row,Variant,enrichment ratio
1,THMG,2.89
2,THCG,5.77
3,SHCG,16.6
4,SHVG,≤ 0.25
5,SHMG,17.8
6,REDG,≤ 0.25
7,WCII,≤ 0.25
8,ENIH,≤ 0.25
9,MRCK,≤ 0.25
10,MGLF,2.83
11,RFHY,≤ 0.25
12,MMCI,≤ 0.25
13,SCAE,8.81
14,QGYM,23.9
15,NGYM,≤ 0.25
16,QQYN,≤ 0.25
17,QQYM,47.2
18,QQYI,≤ 0.25
19,MKYM,6.46
20,RGYM,≤ 0.25
21,TGYM,26.5
22,QTYM,0.346
23,FFYM,≤ 0.25
24,TKYM,25.3

row,Variant,enrichment ratio
1,TKYN,≤ 0.25
2,LYSK,≤ 0.25
3,DGPS,≤ 0.25
4,NVIN,≤ 0.25
5,YLDS,≤ 0.25
6,TVAW,2.61
7,SNQY,2.66
8,VDNL,≤ 0.25
9,REKA,≤ 0.25
10,QDYM,≤ 0.25
11,STYM,0.458
12,QEFM,18.2
13,QEYM,24.7
14,QKFM,≤ 0.25
15,QRFM,≤ 0.25
16,GMSV,6.09
17,MLVP,≤ 0.25
18,NCCG,≤ 0.25
19,NAWH,≤ 0.25
20,KCWH,≤ 0.25
21,QAWH,31.4
22,HRWH,≤ 0.25
23,KSWH,≤ 0.25
24,NVWH,≤ 0.25

row,Variant,enrichment ratio
1,TQWH,21.9
2,KAWH,≤ 0.25
3,NEWH,≤ 0.25
4,TGWH,19.8
5,TEWH,35.2
6,HPWH,≤ 0.25
7,KQNP,≤ 0.25
8,RGWC,≤ 0.25
9,PCRT,≤ 0.25
10,DAYY,≤ 0.25
11,HSCT,≤ 0.25
12,VRFP,≤ 0.25
13,DLDP,≤ 0.25
14,DHCF,≤ 0.25
15,MCIR,≤ 0.25
16,TEVT,3.71
17,NELD,≤ 0.25
18,TEWI,4.93
19,MELD,≤ 0.25
20,TEET,≤ 0.25
21,TELA,16.8
22,TELT,14.5
23,TELD,13.4
24,TENT,3.14

row,Variant,enrichment ratio
1,TEFT,5.71
2,TEYI,8.43
3,TEAT,17
4,NHGP,≤ 0.25
5,KQPT,≤ 0.25
6,KTHI,≤ 0.25
7,QTDQ,≤ 0.25
8,GRFL,≤ 0.25
9,AWWN,≤ 0.25
10,HNIY,≤ 0.25
11,YESG,0.306
12,TELC,11.4
13,NELH,2.12
14,TELN,21.6
15,NELY,≤ 0.25
16,TELY,15.5
17,DELY,≤ 0.25
18,TEYN,3.14
19,QELC,≤ 0.25
20,TELH,11.2
21,HPLH,≤ 0.25
22,HPLN,≤ 0.25
23,NELC,5.14
24,KTRY,≤ 0.25

row,Variant,enrichment ratio
1,PMLD,≤ 0.25
2,APTN,≤ 0.25
3,TEAF,13.8
4,QRGT,≤ 0.25
5,QGGT,8.36
6,MEAS,3.94
7,QEAS,10.1
8,TEAS,16.2
9,QEGT,24.3
10,QEAF,≤ 0.25
11,MEAF,≤ 0.25
12,QEAD,≤ 0.25
13,TEAD,16.8
14,TEAA,2.61
15,EISC,≤ 0.25
16,KVKA,≤ 0.25
17,EFER,≤ 0.25
18,EFNA,≤ 0.25
19,IKFE,≤ 0.25
20,PTLL,≤ 0.25
21,SHIM,2.2
22,PILC,≤ 0.25
23,YTYS,≤ 0.25
24,NELF,≤ 0.25

row,Variant,enrichment ratio
1,MELL,3.52
2,TELS,12.5
3,TELL,16.9
4,TELP,≤ 0.25
5,TELF,12.2
6,MELF,0.528
7,CDYS,≤ 0.25
8,TELW,≤ 0.25
9,TEYS,11.9
10,NELL,≤ 0.25
11,PWMG,≤ 0.25
12,ETEG,≤ 0.25
13,ASGY,3.18
14,YDLK,≤ 0.25
15,MDNI,≤ 0.25
16,IQKP,≤ 0.25
17,VRDA,≤ 0.25
18,WIHY,≤ 0.25
